A selection: hits, their analogues and other compounds. The true share with any hit is near 8.7%.
12-LOX inh: blocks human arachidonate 12S-lipoxygenase. P18054. purified 12hLO, xylenol orange hydroperoxide absorbance. Potency, µM (highest dose often 108 µM), for the others: top-dose activity change, negative = inhibition, hits mostly inhibitors. actives 1.1% (n = 580,000). AID 1671190; note: % is set by controls: 0 for no effect and ±100 for the full control effect
Target sequence (P18054 whole entry, looked up): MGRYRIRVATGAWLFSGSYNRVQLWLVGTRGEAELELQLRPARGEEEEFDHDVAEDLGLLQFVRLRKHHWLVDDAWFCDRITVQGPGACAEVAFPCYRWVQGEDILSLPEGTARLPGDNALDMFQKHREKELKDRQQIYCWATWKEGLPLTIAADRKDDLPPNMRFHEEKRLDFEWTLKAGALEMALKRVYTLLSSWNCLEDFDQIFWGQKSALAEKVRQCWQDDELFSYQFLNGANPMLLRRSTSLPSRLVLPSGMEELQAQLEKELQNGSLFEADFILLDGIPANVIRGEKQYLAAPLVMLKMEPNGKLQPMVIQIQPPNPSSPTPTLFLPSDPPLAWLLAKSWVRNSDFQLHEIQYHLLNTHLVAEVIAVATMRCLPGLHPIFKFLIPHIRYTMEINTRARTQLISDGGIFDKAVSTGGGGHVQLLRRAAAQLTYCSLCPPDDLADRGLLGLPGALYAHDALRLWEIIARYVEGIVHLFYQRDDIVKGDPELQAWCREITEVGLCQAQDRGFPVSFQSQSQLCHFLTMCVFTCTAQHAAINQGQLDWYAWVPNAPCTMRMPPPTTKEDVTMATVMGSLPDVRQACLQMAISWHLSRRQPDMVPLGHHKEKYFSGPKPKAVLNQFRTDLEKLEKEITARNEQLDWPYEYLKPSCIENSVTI
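Hydroperoxide product was detected by ferrous iron/xylenol orange as the 573 to 405 nm absorbance ratio. Arachidonic acid at 40 uM (final) was turned over for 30 min at room temperature by 150 nM human 12hLO, pH 7.0 Hepes buffer, after 15 min compound preincubation.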
JMJD2A Tudor inh: blocks the human JMJD2A Tudor domain; O75164; AlphaScreen JMJD2A-Tudor / H3K4me3 peptide binding; Potency, µM (top dose mostly 114 µM), without a hit: at the highest dose activity change, negative = inhibition, hits mostly inhibitors; actives 4.4% (n = 390,000); AID 504339; note: % is set by controls: 0 for no effect and ±100 for the full control effect; nearly all actives have a fitted effect of over 50% in size
BAZ2B block: blocks human BAZ2B. Q9UIF8. AlphaScreen BAZ2B-H3K14Ac peptide displacement. Potency, µM (titrated, usually from 114 µM), without a hit: at the top dose activity change, negative = inhibition, actives largely listed as inhibitors. actives 4.4% (n = 360,000). AID 504333; note: % is set by controls: 0 for no effect and ±100 for the full control effect; nearly all actives have a fitted effect of over 60% in size
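BAZ2B 50 nM plus b-H3(5-23)K14Ac 50 nM, PBS pH 7.4/0.01% Tween-20, 30 min RT; compound added (max 110 uM), 30 min RT; streptavidin donor/Ni-chelate acceptor beads 10 ug/mL final, 20 min dark; AlphaScreen read.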
G9a inh: blocks human histone lysine methyltransferase G9a; Q96KQ7; G9a H3K9 monomethylation, AlphaScreen, 2 h; Potency, µM (series often up to 102 µM), inactives show at the highest dose activity, negative = inhibition, most hits filed as inhibitors; actives 8.8% (n = 350,000); AID 504332; note: % is set by controls: 0 for no effect and ±100 for the full control effect; nearly all actives have a fitted effect of over 75% in size
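Enzyme 20 nM + cpd, 15 min RT; add b-H3K9 pep 500 nM / SAM 20 uM; 2 h RT; anti-H3K9me1 Ab 0.5 ug/mL + SA donor / anti-rabbit acceptor beads 20 ug/mL each, 10 min; AlphaScreen read.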
HP1b binding inh: blocks HP1-beta chromodomain binding to methylated histone tails; P83916; actives 0.56% (n = 390,000); AlphaScreen HP1-beta / biotin-H3K9me3 peptide binding; Potency, µM (highest dose often 114 µM), for inactives: top-dose activity change, negative = inhibition, usual class: inhibitors; note: nearly all actives have a fitted effect of over 70% in size
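HP1-beta protein (50 nM final) preincubated 30 min at room temperature with biotinylated H3(1-18)K9me3 peptide (50 nM) in PBS pH 7.4, 0.01% Tween-20, then compound added for 30 min. AlphaScreen streptavidin donor/nickel chelate acceptor beads (10 ug/mL final), 30 min dark, luminescence read.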
Sfp inh: inhibitors of Bacillus subtilis Sfp phosphopantetheinyl transferase. Biochemical Sfp PPTase activity, qHTS. Potency, µM, without a hit: largest response in the series, negative = inhibition, most hits filed as inhibitors. actives 3.5% (n = 310,000). AID 1490;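 note: the enzyme is Sfp with the accession as filed and its product quenches rhodamine fluorescence; 0% = enzyme reaction without inhibitor and -100% = no enzyme wells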
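Step 1, compound plus 15 nM Sfp-PPTase, 15 min, room temperature. Step 2, add rhodamine-CoA (5 uM) and BHQ-2-YbbR (12.5 uM). Step 3, read 525/598 nm fluorescence at 0 and 30 min.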
Numbers without * were called inactive; ? = inconclusive; . = not tested or not shown; ! = not active in a repeat; [ ] = another dose, or the depositor's remark. Calls come from the whole dose curve; as a rule, active = well fitted curve in the direction sought with a large enough effect; inconclusive = small, poorly fitted or top-dose-only effect, or another doubt; inactive = no such curve, though single readings can be large; an effect the other way counts as inactive or inconclusive. Potency is the fitted concentration of half-maximal effect.

SMILES	12-LOX inh	JMJD2A Tudor inh	BAZ2B block	G9a inh	HP1b binding inh	Sfp inh
Cc1cccc(NC(=O)CN2C(=O)N/C(=C/c3ccc(C)s3)C2=O)c1	?	-13%	12%	2%	30%	-20%
CC(C)(C)c1nnc2c3cnn(-c4ccccc4)c3ncn12	-26%	.	.	.	.	.
CCCCOc1ccc(C(=O)NC(=S)NCCCO)cc1Br	7.9µM*	.	.	.	.	.
Cc1nccn1CC(O)COC1CCCCC1 (stereo not drawn)	?	18µM*	32µM*	?	?	-6%
Nc1cc2c(cc1O)CCCC2	?	2.5µM*	-31%	.	?	4.5µM*
O=C(NCCCc1ccccn1)C1CC(=O)N(C2CC2)C1 (stereo not drawn)	12%	.	.	.	.	.
O=C(CCc1nnn2c1CN(C(=O)COc1ccc(F)cc1)CC2)N1CCCC1	50%	.	.	.	.	.
COc1ccc(N2CCN(C(c3ccc(F)cc3)c3sc4nc(-c5ccco5)nn4c3O)CC2)cc1 (stereo not drawn)	-27%	?	40µM*	?	?	.
Cn1cccc1Cc1nnc(SCC(=O)Nc2ccccc2F)n1-c1ccc(F)cc1	212%	-29%	?	45µM*	18%	0%
O=c1c2cc([N+](=O)[O-])ccc2sn1-c1ccccc1	0.25µM*	.	.	.	.	.
CC(C)CCCC(C)NC(=O)CCNC(=O)c1ccccc1 (stereo not drawn)	-5%	.	.	.	.	.
CCN(CC)c1ccc(S(=O)(=O)Nc2cc(Cl)ccc2Cl)cc1NC(=S)NC(=O)C1CCCC1	?	?	-10%	?	?	-13%
COC(=O)C1=CN(Cc2ccc(OC)cc2)C=C(C(=O)OC)C1c1cccs1	?	72%	56%	.	104%	?
Cc1ccc(N/N=C(\C#N)C(N)=S)c(C)c1	8.9µM*	45µM*	?	10µM*	?	?
CCN(CC)c1cc(CCC(=O)NCc2ccccc2OC)ccn1	74%	.	.	.	.	.
CC(C)(C)c1ccc(NC(=O)C2=CN3CCS(=O)(=O)N=C3C=C2)cc1	12%	4%	12%	7.1µM*	26%	.
O=Cc1cc(Br)c2c(c1)OCCCO2	18%	.	.	.	.	.
S=C(c1ccc(-c2ccc(Br)cc2)o1)N1CCCCC1	-30%	?	-5%	79µM*	-13%	13%
CC1CCN(C(=S)NC(=O)c2ccc(F)cc2)CC1	-26%	-28%	.	.	2%	.
O=C(O)CCCN1C(=O)/C(=C/c2ccc(-c3nc4ccccc4s3)o2)SC1=S	?	10µM*	10µM*	?	16µM*	40µM*
COc1ccc(NC(=O)CSc2nc3[nH]ncc3c(=O)[nH]2)cc1OC	-1%	?	-24%	45µM*	34%	.
O=C(Nc1ccc(N2CCCCC2)cc1)c1cncc(Br)c1	?	-23%	?	79µM*	5%	5%
Cc1cc2oc(C(=O)Nc3nonc3-c3cccs3)c(C)c2cc1C	58%	.	.	.	.	.
NC(=O)c1c(NC(=O)c2cc(-c3ccc(F)cc3)on2)sc2c1CCCC2	4%	-31%	-13%	1.8µM*	-23%	.
COc1ccc(C(=O)N2CCC3(CC2)CC(OCC2CC2)CCO3)cn1 (stereo not drawn)	49%	.	.	.	.	.
SMILES	12-LOX inh	JMJD2A Tudor inh	BAZ2B block	G9a inh	HP1b binding inh	Sfp inh
O=C(CN(c1cc(Cl)cc(Cl)c1)S(=O)(=O)c1ccccc1)N1CCCC1	7%	.	.	.	.	.
CCCCn1c(N)c(N(CC(C)C)C(=O)c2cc(-c3ccco3)nc3ccccc23)c(=O)[nH]c1=O	40µM*	-26%	-32%	-4%[0.501 µM]	5%	.
CCCCNCc1cc(Br)c(OCC(=O)NCc2ccccc2)c(OC)c1	-1%	1%	-18%	-47%	29%	7%
CCOC(=O)CN1C(=O)N[C@H](c2ccc(Br)cc2)C(C(C)=O)=C1C	-30%	-28%	-24%	45µM*	25%	?
[O-]/[N+](=C\c1cccc(Br)c1)c1ccccc1	?	-15%	27%	40µM*	14%	12%
CCCCn1nc(C(=O)Nc2ccc(OC)c(OCCOC)c2)c2ccccc2c1=O	24%	.	.	.	.	.
COc1ccccc1CCC(=O)NC1CCc2nn(CC3CC3)c(=O)n2CC1 (stereo not drawn)	62%	.	.	.	.	.
N#Cc1ccccc1OCCCN1CCC(Cc2ccccc2)CC1	?	4.5µM*	?	32µM*	?	-7%
CCOC(=O)c1c(C)n(C)c2ccc(O)c(CN(C)C)c12	0%	-27%	-35%	?	-5%	-19%
O=C(O)c1cc(S(=O)(=O)O)ccc1O	?	?	?	?	12%	-10%
CN(C)C1NC(=O)c2cc(-c3ccccc3)sc2N1 (stereo not drawn)	11%	?	50µM*	?	-14%	-24%
CN(C)c1ccc2c(c1)OC(N)=C(C#N)C2c1cccc(F)c1 (stereo not drawn)	.	50µM*	?	45µM*	?	?
CCOC(=O)c1c(C)n(-c2ccc(C)cc2)c2c(C(C(C)=O)C(=O)O)c(Br)c(O)c(O)c12 (stereo not drawn)	98%	-36%	11%	?	?	0.89µM*
COC(=O)c1c(-c2cccs2)csc1NC(=O)c1ccc(OC)c(OC)c1	-24%	-33%	-27%	2.8µM*	?	.
O=C(O)C1CCCCC1C(=O)Nc1cccc2ccccc12 (stereo not drawn)	-4%	-14%	-5%	11µM*	13%	2%
CCOc1ccc(C(=O)N2CCC3(CC2)N(C)C(=O)CS3(=O)=O)cc1	-6%	.	.	.	.	.
CCc1ccc(NC(=O)CCC2CCCCC2)cc1	23%	.	.	.	.	.
COc1ccc(S(=O)(=O)N2CCN(c3ncccn3)CC2)cc1OC	35µM*	-1%	6%	10%[0.501 µM]	18%	3%
O=C(O)CN1CCCCC1	?	-5%	?	?	12%	-9%
COc1ccc(N(Cc2cccs2)C(=O)c2ccc(OCC(C)C)cc2)cc1	-29%	32%	12%	25%[59 µM]	70%	.
O=C(O)c1nn(Cc2ncc(-c3cccc(Cl)c3)o2)c(=O)c2ccccc12	-8%	-30%	-20%	40µM*	?	10%
CSCCC(NC(=O)c1ccccc1Cl)C(=O)Nc1cc(C)cc(C)c1 (stereo not drawn)	-16%	.	.	.	.	.
Cc1nn(C)c(Sc2ccccc2N)c1[N+](=O)[O-]	?	18µM*	-37%	7.9µM*	-17%	3.5µM*
CCCOc1ccc(Cl)cc1/C=C1/C(=O)ON=C1C	?	7.9µM*	-24%	32µM*	9%	?
CC1CN(C(=O)C(C)N2CCN(c3cccc(Cl)c3)CC2)CC(C)O1 (stereo not drawn)	-10%	63µM*	-3%	35%	?	5%
COCCN1C(=O)c2oc3ccccc3c(=O)c2C1c1ccc(C(=O)OC)cc1 (stereo not drawn)	391%	-8%	-2%	-2%[59 µM]	64%	-5%
CC[n+]1ccc(C)c2cc(P(=O)(c3ccccc3)c3ccccc3)ccc21	?	?	45µM*	?	?	3%
CN1CC(=O)N(c2ccccc2)Cc2c1ncnc2N1CCC(O)CC1	42%	.	.	.	.	.
Cc1ccc(/C=C/C(=O)NCc2ccco2)cc1	13%	.	.	.	.	.
